Results filed as inconclusive are left out. Calls of active or inactive are those of the source. Calls come from the whole dose curve; as a rule, active = well fitted curve in the direction sought with a large enough effect in the repeat runs; inconclusive = weak or mixed curves; inactive = no such curve, though single readings can be large; an effect the other way counts as inactive or inconclusive.
Assays:
[1] = A CellTox Green Cytotoxicity Assay to monitor cytotoxicity in HEK293 cells - 32 hour (AID 1224881); conditions: CellTox Green fluorescence; series mostly up to 76.8 µM; note: nearly all actives have a fitted effect of over 40% in size
Procedure, shortened: (§1)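 Real-time, in one plate: 600 HEK293 cells/well with dead-cell DNA dye, pinned compound after 5 h, 37 C incubation over 40 h; viable cells give no appreciable fluorescence.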

[2] = A CellTox Green Cytotoxicity Assay to monitor cytotoxicity in HepG2 cells - 0 hour (AID 1224882); conditions: CellTox Green fluorescence; series mostly up to 76.8 µM; note: nearly all actives have a fitted effect of over 35% in size
Procedure, shortened: (§2)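 Cytotoxicity was tracked as dead-cell DNA fluorescence in HepG2 cells treated with test compounds at 37 C; each time-point value comes from one kinetic series spanning 0, 8, 16, 24, 32 and 40 h.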

[3] = A CellTox Green Cytotoxicity Assay to monitor cytotoxicity in HepG2 cells - 32 hour (AID 1224883); conditions: CellTox Green fluorescence; series mostly up to 76.8 µM; note: nearly all actives have a fitted effect of over 50% in size
Procedure, shortened: as §2

[4] = A CellTox Green Cytotoxicity Assay to monitor cytotoxicity in HEK293 cells - 8 hour (AID 1224884); conditions: CellTox Green fluorescence; series mostly up to 76.8 µM; note: nearly all actives have a fitted effect of over 35% in size
Procedure, shortened: as §1

[5] = qHTS RealTime-Glo MT Cell Viability Assay in HepG2 cells - 16 hour (AID 1224885); conditions: RealTime-Glo luminescence; series mostly up to 76.8 µM; note: nearly all actives have a fitted effect of over 50% in size
Procedure, shortened: (§3)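 Compound treatment began 5 h after plating HepG2 cells (600/well) with NanoLuc luciferase and prosubstrate. Plates stayed at 37 C for 40 h; luminescence was captured at six time points, 0 h through 40 h.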

[6] = qHTS RealTime-Glo MT Cell Viability Assay in HEK293 cells - 24 hour (AID 1224886); conditions: RealTime-Glo luminescence; series mostly up to 76.8 µM; note: top concentration of the series differs between compounds; nearly all actives have a fitted effect of over 50% in size
Procedure, shortened: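 Quantitative high-throughput screen of the Tox21 10K library in HEK293: cells and RealTime-Glo reagents plated together, compound added at 5 h, luminescence monitored through 40 h at 37 C.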

[7] = A CellTox Green Cytotoxicity Assay to monitor cytotoxicity in HEK293 cells - 16 hour (AID 1224888); conditions: CellTox Green fluorescence, hits give high values; series mostly up to 76.8 µM; note: nearly all actives have a fitted effect of over 35% in size
Procedure, shortened: as §1

[8] = A CellTox Green Cytotoxicity Assay to monitor cytotoxicity in HepG2 cells - 8 hour (AID 1224890); conditions: CellTox Green fluorescence; series mostly up to 76.8 µM; note: nearly all actives have a fitted effect of over 45% in size
Procedure, shortened: as §2

[9] = qHTS RealTime-Glo MT Cell Viability Assay in HEK293 cells - 8 hour (AID 1224887); conditions: RealTime-Glo luminescence; series mostly up to 76.8 µM; note: top concentration of the series differs between compounds; nearly all actives have a fitted effect of over 50% in size
Procedure, shortened: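 Kinetic, non-lysing viability readout. Seed HEK293 (600/well) with reagent, incubate 5 h at 37 C/5% CO2, pin 23 nL compound in DMSO, incubate at 37 C, read luminescence at 0, 8, 16, 24, 32, 40 h.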

[10] = qHTS RealTime-Glo MT Cell Viability Assay in HepG2 cells - 0 hour (AID 1224889); conditions: RealTime-Glo luminescence; series mostly up to 76.8 µM; note: nearly all actives have a fitted effect of over 50% in size
Procedure, shortened: as §3
% is set by controls: 0 for no effect and ±100 for the full control effect.

CC(=O)Nc1ccc(OCC(O)CNC(C)C)cc1 (stereo not drawn)
inactive: outcome [1] | Potency [2] | Potency [3] | outcome [4] | outcome [5] | Potency [6] | outcome [7] | outcome [8]

CCOC(=O)COC(=O)c1ccccc1C(=O)OCC
inactive: outcome [1] | Potency [2] | Potency [3] | outcome [4] | outcome [5] | Potency [9] | outcome [7] | outcome [8]

NS(=O)(=O)Cc1noc2ccccc12
inactive: outcome [1] | Potency [2] | Potency [3] | outcome [4] | outcome [5] | Potency [6] | outcome [7] | Potency [10] | outcome [8]

COc1cc(-c2ccc(=O)[nH]n2)ccc1OC(F)F
inactive: outcome [1] | Potency [2] | Potency [3] | outcome [4] | outcome [5] | Potency [6] | outcome [7] | Potency [10] | outcome [8]

CCCO[Si](OCCC)(OCCC)OCCC
inactive: outcome [1] | Potency [2] | Potency [3] | outcome [4] | outcome [5] | Potency [9] | outcome [7] | Potency [10] | outcome [8]

CCCC[N+](C)(CCCC)CCCC
inactive: outcome [1] | Potency [2] | Potency [3] | outcome [4] | outcome [5] | Potency [9] | outcome [7] | Potency [10] | outcome [8]

CCCCN1C=CN(C)C1
inactive: cytotoxicity increase [1] -9.11% [at 15.8 µM] | cytotoxicity [2] -12.1% [at 15.8 µM] | cytotoxicity increase [3] -19.6% [at 15.8 µM] | cytotoxicity increase [4] -6.47% [at 15.8 µM] | activity change, negative = cytotoxic [5] 3.26% [at 15.8 µM] | activity change, negative = cytotoxicity [6] 9.28% [at 15.8 µM] | activity change [7] -9.59% [at 15.8 µM] | activity change, negative = cytotoxicity [10] 0.175% [at 15.8 µM] | cytotoxicity increase [8] -8.5% [at 15.8 µM]

CC(C)COC(=O)c1ccc(N)cc1
inactive: outcome [1] | Potency [2] | Potency [3] | outcome [4] | outcome [5] | Potency [9] | outcome [7] | Potency [10] | outcome [8]

O=S(=O)(O)c1cccc2ccccc12
inactive: outcome [1] | Potency [2] | Potency [3] | outcome [4] | outcome [5] | Potency [6] | outcome [7] | Potency [10] | outcome [8]

CCCCOCCOC(=O)COc1cc(Cl)c(Cl)cc1Cl
inactive: outcome [1] | Potency [2] | Potency [3] | outcome [4] | outcome [5] | Potency [6] | outcome [7] | Potency [10] | outcome [8]

Cc1onc(-c2c(Cl)cccc2Cl)c1C(=O)Cl
inactive: outcome [1] | Potency [2] | Potency [3] | outcome [4] | outcome [5] | Potency [9] | outcome [7] | Potency [10] | outcome [8]

CCCC(C)C(=O)OCC (stereo not drawn)
inactive: outcome [1] | Potency [2] | Potency [3] | outcome [4] | outcome [5] | Potency [9] | outcome [7] | outcome [8]

[Ca+2]
inactive: outcome [1] | Potency [2] | Potency [3] | outcome [4] | outcome [5] | Potency [9] | outcome [7] | Potency [10] | outcome [8]

CCOCC(C)O (stereo not drawn)
inactive: outcome [1] | Potency [2] | Potency [3] | outcome [4] | outcome [5] | Potency [6] | outcome [7] | Potency [10] | outcome [8]

COc1cc2c(cc1OC)-c1cc3ccc(OC)c(OC)c3c[n+]1CC2
inactive: outcome [1] | Potency [2] | Potency [3] | outcome [4] | outcome [5] | outcome [7] | Potency [10] | outcome [8]

CCC(C)(CCCC(C)C)OC(C)=O (stereo not drawn)
inactive: outcome [1] | Potency [2] | Potency [3] | outcome [4] | outcome [5] | Potency [6] | outcome [7] | Potency [10] | outcome [8]

CC1(C)[C@@H]2CC[C@@]1(C)[C@H](O)C2
inactive: outcome [1] | Potency [2] | Potency [3] | outcome [4] | outcome [5] | Potency [6] | outcome [7] | Potency [10] | outcome [8]

CCOC(=O)OC(C)OC1=C(C(=O)Nc2ccccn2)N(C)S(=O)(=O)c2ccccc21 (stereo not drawn)
inactive: outcome [1] | Potency [2] | Potency [3] | outcome [4] | outcome [5] | Potency [6] | outcome [7] | Potency [10] | outcome [8]

CC(C)NNC(=O)c1ccncc1
inactive: outcome [1] | Potency [2] | Potency [3] | outcome [4] | outcome [5] | Potency [6] | Potency [9] | outcome [7] | outcome [8]

C=COC(=O)C(C)(CC)CCC(C)C (stereo not drawn)
inactive: outcome [1] | Potency [2] | Potency [3] | outcome [4] | outcome [5] | outcome [7] | Potency [10] | outcome [8]

C=C(C)C(=O)OCCOCCOCCOCCOC(=O)C(=C)C
inactive: outcome [1] | Potency [2] | Potency [3] | outcome [4] | outcome [5] | Potency [6] | outcome [7] | Potency [10] | outcome [8]

C1CCC2=NCCCN2CC1
inactive: outcome [1] | Potency [2] | Potency [3] | outcome [4] | outcome [5] | Potency [9] | outcome [7] | outcome [8]

O=S(=O)(O)c1cccc2c(S(=O)(=O)O)cccc12
inactive: outcome [1] | Potency [2] | Potency [3] | outcome [4] | outcome [5] | Potency [9] | Potency [10] | outcome [8]

CC1(C)OC[C@@H](COC(=O)CCc2ccc(OC[C@@H](O)CNCCNC(=O)N3CCOCC3)cc2)O1
inactive: outcome [1] | Potency [2] | Potency [3] | outcome [4] | outcome [5] | Potency [6] | outcome [7] | Potency [10] | outcome [8]

COc1cc(C(=O)OC(COCCC(C)C)CN2CCOCC2)cc(OC)c1OC (stereo not drawn)
inactive: outcome [1] | Potency [2] | Potency [3] | outcome [5] | Potency [6] | Potency [9] | outcome [7] | Potency [10] | outcome [8]

Nc1ccncc1N
inactive: outcome [1] | Potency [2] | Potency [3] | outcome [5] | Potency [6] | Potency [9] | outcome [7] | outcome [8]

N[C@@H](CCC(=O)O)C(=O)O
inactive: outcome [1] | Potency [2] | Potency [3] | outcome [5] | Potency [6] | Potency [9] | outcome [7] | outcome [8]

C=CCCCCCCCCC(=O)OCC
inactive: outcome [1] | Potency [2] | Potency [3] | outcome [5] | Potency [6] | Potency [9] | outcome [7] | Potency [10] | outcome [8]

C[N+]1(C)[C@@H]2CC(OC(=O)[C@H](CO)c3ccccc3)C[C@H]1[C@@H]1O[C@@H]12 (stereo partly drawn)
inactive: outcome [1] | Potency [2] | Potency [3] | outcome [4] | outcome [7] | outcome [8]

C=C(C)C(=O)OCC1CCCO1 (stereo not drawn)
inactive: outcome [1] | Potency [2] | outcome [4] | outcome [5] | Potency [6] | Potency [9] | outcome [7] | Potency [10] | outcome [8]
